A selection: hits, their analogues and other compounds. The true share with any hit is near 3%.
SARS PLpro yeast-1 = qHTS of Yeast-based Assay for SARS-CoV PLP. Potency, µM (highest dose often 32.9 µM), for inactives: at the top dose activity, positive = growth rescue, usual class: activators. AID 485353, 2010. 0.19% of 330,000 active. S. cerevisiae expressing SARS-CoV PLpro, growth rescue; calls by dose curve; note: potency is the fitted concentration of half-maximal effect; 0% is about no effect; nearly all actives have a fitted effect of over 55% in size
Sm TGR inh = qHTS Assay for the Inhibitors of Schistosoma Mansoni Peroxiredoxins; Schistosoma mansoni thioredoxin glutathione reductase (TGR), Q962Y6; purified TGR, DTNB reduction, TNB absorbance 405 nm; Potency, µM (titrated, usually from 114 µM), inactives show at the highest dose activity change, negative = inhibition, usual class: inhibitors; 3% of 360,000 active; AID 485364, 2010; active = well fitted inhibition curve with a large enough effect; inconclusive = small, poorly fitted or top-dose-only effect; inactive = no such curve, though single readings can be large or run the other way; note: potency is the fitted concentration of half-maximal effect; % is set by controls: 0 for no effect and ±100 for the full control effect; nearly all actives have a fitted effect of over 60% in size
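TGR 20 nM + NADPH 100 uM (dispensed conc.), cpd preinc 15 min RT; start with NADPH (500 uM addition) then DTNB (15 mM addition). Kinetic TNB absorbance, 405 nm filter. Four-parameter Hill fit across titration.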
SARS PLpro yeast-2 = qHTS of Yeast-based Assay for SARS-CoV PLP: Hit Validation; shares compounds with SARS PLpro yeast-1; yeast expressing SARS-CoV PLpro, growth phenotype rescue; calls only; 19% of 1,000 active; AID 652038, 2013; call rule not given here
Numbers without * were called inactive; i = inactive; ? = inconclusive; · = no result given; + = active, no number; [ ] = dose if it differs, or a comment.

SMILES	SARS PLpro yeast-1	Sm TGR inh	SARS PLpro yeast-2
O=C(O)c1cc(-c2ccc(/C=C3\NC(=O)N(c4ccc(Cl)cc4)C3=O)o2)ccc1Cl	0%	?	·
Cc1ccc(C)c(Nc2nnc(-c3ccc(C)c(S(=O)(=O)NCC4CCCO4)c3)c3ccccc23)c1 (centres undefined)	·	6%	·
NC(=S)N/N=C/c1ccc2c(c1)OCCO2	14µM*	0%	+
Oc1c(C=NCc2ccccc2)sc2ccccc12	-1%	4%[57.1 µM]	·
Cc1ccc2c(=O)cc(C(=O)Nc3ccc(S(=O)(=O)N4CCC(C)CC4)cc3)oc2c1C	·	3%	·
CN(C)c1ccc(CNC(=O)CN2CCSc3ccc(S(=O)(=O)N(C)C)cc32)cc1	·	0%	·
O=C(Cn1ncn2c(cc3ccccc32)c1=O)NCc1ccc(F)cc1	·	0%	·
Cc1cc(C)c(S(=O)(=O)NCC(c2ccco2)N2CCc3ccccc3C2)c(C)c1 (centres undefined)	1%	-18%	·
CCCOc1ccc(CNC(=O)C2CCN(C(=O)c3sccc3-n3cccc3)CC2)cc1	·	0%	·
C/C(CC(c1ccccc1)c1c(O)c2ccccc2oc1=O)=N\NC(N)=S (centres undefined)	11µM*	9%	i
CCN(CC)C(=O)COC(=O)c1cc(-c2ccc(OC)cc2)nc2ccccc12	-6%	-7%	·
Cc1cc(SCC(=O)N/N=C/c2ccc(O)cc2O)c(C)cc1Br	10µM*	-9%	i
CCC(Sc1nc2ncccc2[nH]1)C(=O)Nc1ccccc1F (centres undefined)	·	3%	·
CCCC(=O)NC(c1cccs1)c1cc([N+](=O)[O-])c2cccnc2c1O (centres undefined)	·	-19%	i
CSc1nnc(COc2ccc(C)cc2)n1N	?	-1%	i
CC1CCc2c(sc(NC(=O)CSc3nnc(-c4ccccc4)o3)c2C#N)C1 (centres undefined)	6%	-2%	·
O=c1cc(CO)oc(C(Nc2ccccn2)c2ccccc2Cl)c1O (centres undefined)	13µM*	?	i
CNC(=S)N/N=C/c1ccc(-c2ccc(C(=O)O)cc2)o1	-6%	?	·
O=C(Nc1ccc(Cl)c(S(=O)(=O)N2CCCCC2)c1)c1ccncc1	5µM*	-8%	i
O=C(C1CCCN(S(=O)(=O)c2cccs2)C1)N1CCN(c2ccccc2F)CC1 (centres undefined)	·	7%	·
CCOC(=O)c1ccccc1NC(=O)CSc1cn(CC(=O)N2CCCCC2)c2ccccc12	·	0%	·
O=C(COC(=O)c1nc(Cl)ccc1Cl)c1ccc[nH]1	-1%	5%	·
CCc1ccc(Oc2cc(C)nc(N)n2)cc1	16µM*	-4%	i
O=C(COc1ccccc1)N(Cc1cccnc1)c1nc2ccc(F)cc2s1	·	2%	·
Cc1cc(-c2ccc(S(=O)(=O)Nc3ccc(Cl)cc3C)cc2)on1	·	1%	·
SMILES	SARS PLpro yeast-1	Sm TGR inh	SARS PLpro yeast-2
O=C(CCSc1ccccc1)N1CCCC1	-2%	8%	·
Cc1ccccc1CNC(=O)C1CCCCN1S(=O)(=O)c1ccc(F)cc1 (centres undefined)	·	7%	·
C/C(=N\NC(=O)C(N)=O)c1cccc([N+](=O)[O-])c1	-1%	-1%	·
COc1ccc(CC(=O)Nc2sc3c(c2C(=O)Nc2ccccc2)CCCCC3)cc1	·	-11%	·
O=C(c1ccco1)[C@@H]1[C@@H]2C(=O)N(c3ccc(F)cc3)C(=O)[C@@H]2[C@H]2C=Cc3ccccc3N21	-19%	-33%	·
Cc1cccc2sc(NNC(=O)c3ccc(S(=O)(=O)N4CCc5ccccc5C4)cc3)nc12	10µM*	-11%	+
COc1ccc(C(=O)c2cn(CC(=O)Nc3cc(C)ccc3C)c3nc(C)ccc3c2=O)cc1	·	1%	·
COc1cc(-c2nnc(SCc3cc(=O)oc4cc(O)c(O)cc34)o2)cc(OC)c1OC	6.3µM*	-9%	i

Bioassay records as filed in PubChem.
